A selection: hits, their analogues and other compounds. The true share with any hit is near 1.5%.
PI4K2A block – PI4K2A (human) kinase inhibition; purified PI4K2A, ADP-Glo luminescence, 1 h; active compounds read low; hit rate 0.13% among 420,000; activity change, negative = inhibition, % at 76.9 µM; Q9BTU6; AID 1346378; in the data active = activity change below about -50%; inconclusive = mostly about -30% to -49%;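 also: -100% = wells without enzyme as full effect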
Target sequence (Q9BTU6 whole entry, looked up): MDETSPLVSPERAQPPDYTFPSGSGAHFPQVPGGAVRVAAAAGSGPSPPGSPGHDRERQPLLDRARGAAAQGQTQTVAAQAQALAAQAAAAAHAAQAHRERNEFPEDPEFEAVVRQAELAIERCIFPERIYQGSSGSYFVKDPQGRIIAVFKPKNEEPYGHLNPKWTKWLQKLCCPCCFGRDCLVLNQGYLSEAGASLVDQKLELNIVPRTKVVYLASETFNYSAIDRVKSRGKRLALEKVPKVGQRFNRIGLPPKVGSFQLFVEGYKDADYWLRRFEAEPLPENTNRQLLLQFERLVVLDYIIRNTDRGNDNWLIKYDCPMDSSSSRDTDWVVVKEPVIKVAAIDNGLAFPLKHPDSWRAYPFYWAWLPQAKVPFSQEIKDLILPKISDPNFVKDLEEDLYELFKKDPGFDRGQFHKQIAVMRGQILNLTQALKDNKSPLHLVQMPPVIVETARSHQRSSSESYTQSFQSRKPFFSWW
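ADP-Glo luminescence measured ADP generated by PI4K2A enzyme (4 ug/mL before mixing) with 1.2 mM PI substrate (pre-mix) and 300 microM ATP (pre-mix). Tris pH7.5 buffer with MgCl2, Triton X-100; 1 h reaction at ambient temperature.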
GALK inh – inhibitors of human galactokinase; P51570; Purified GALK, Kinase-Glo residual ATP luminescence; Potency, µM (highest dose often 57.5 µM), inactives show at the top dose activity change, negative = inhibition, hits mostly inhibitors; hit rate 0.007% among 270,000; also: potency is read from the fitted curve at half-maximal effect
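ATP-depletion format; final 35 uM ATP, 100 uM D-galactose, 5 nM enzyme; pH 8.0 HEPES/Mg2+ buffer; 60 min RT; luminescence read 10 min after detection reagent.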
TrxR1 substrate – is turned over as a substrate by rat TrxR1 | O89049 | purified TrxR1 substrate turnover, NADPH consumption readout | Potency, µM (doses to about 114 µM), without a hit: at the top dose activity change, negative = substrate turnover | hit rate 0.01% among 390,000 | AID 588456; also: potency is read from the fitted curve at half-maximal effect; nearly all actives have a fitted effect of over 50% in size
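Rat TrxR1, dispensed at 90 nM, was prereduced with 400 uM NADPH (final) for 5 min at ~22 deg C, then incubated with compound 15 min before 400 uM selenite. A first-read NADPH fluorescence drop versus no-compound background flagged substrates.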
Coupling enz – coupling enzyme interference in Giardia aldolase counter-screen; AID 2472; hit rate 0.67% among 290,000; coupling enzyme system counterscreen, AmpLite Red fluorescence; activity change, negative = inhibition, % at 58.2 µM, hits read low; in the data active = activity change below about -30%
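Fluorescence at 525 nm excitation and 598 nm emission measured inhibition of the coupled detection system without aldolase. Compounds (at 57.5 uM final) were preincubated 10 min at room temperature with coupling enzyme reagent before a 20 min substrate/AmpLite Red step.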
Giardia kill – kills Giardia lamblia; Giardia lamblia trophozoite viability; activity change, % at 7.66 µM, hits read low; hit rate 0.15% among 340,000; AID 540267; in the data active = activity change below about -80%; inconclusive = between about -30% and that limit;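 also: parasites exposed to compound for two days anaerobically before the ATP read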
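Anaerobic 48 hrs incubation at 37 deg C of 100 trophozoites/well with test compounds; ATPLite 1-Step luminescence, 15-30 min RT, reports cellular ATP as viability.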
TrxR1 inh – blocks rat thioredoxin reductase 1 | O89049 | recombinant rTrxR1, NADPH fluorescence consumption, selenite substrate | Potency, µM (titrated, usually from 114 µM), inactives show top-dose activity change, negative = inhibition, actives largely listed as inhibitors | hit rate 1% among 390,000 | AID 588453; also: potency is read from the fitted curve at half-maximal effect; nearly all actives have a fitted effect of over 65% in size
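Rat TrxR1 (90 nM in the dispensed reagent) was pre-reduced with 400 uM NADPH for 5 min at room temperature, then incubated with compound for 15 min. After 400 uM selenite was added, NADPH fluorescence (Ex 340/Em 450 nm) was followed for 8 min.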
* = called active by the depositor; ? = inconclusive; / = no result shown; ! = not confirmed by another sample; [ ] = dose if it differs, or a comment. Unless noted, calls follow the shape of the dose curve; as a rule, active = well fitted curve in the direction sought with a large enough effect; inconclusive = small, poorly fitted or top-dose-only effect, or another doubt; inactive = no such curve, though single readings can be large; an effect the other way counts as inactive or inconclusive. Unless noted, % is scaled to controls: 0 for no effect and ±100 for the full control effect.

SMILES	PI4K2A block	GALK inh	TrxR1 substrate	Coupling enz	Giardia kill	TrxR1 inh
COc1ccc(OC)c2c(=S)c3ccccc3[nH]c12	/	/	/	-6	/	/
C=CS(=O)(=O)N(Cc1ccc(C)cc1)[C@@H](CO)C(=O)OC	0	/	/	/	/	/
C=CCn1c(NC(=O)c2ccccc2Cl)c(C#N)c2nc3ccccc3nc21	?	-1%	?	-52*	-20	?
Cc1ccc(/C=N/NC(=O)CCCOc2ccc(Cl)cc2Cl)cc1	-2	-1%	-5%	-11	-19	-4%
O=C(COC(=O)c1cc(S(=O)(=O)N2CCOCC2)ccc1F)Nc1cc([N+](=O)[O-])ccc1F	1	/	0%	/	-7	7%
CC1(C)O[C@@H]2C[C@H]3[C@@H]4CCC5=CC(=O)C=C[C@]5(C)[C@@H]4[C@@H](O)C[C@]3(C)[C@]2(C(=O)CO)O1	-4	/	/	/	/	/
Cc1cc(C)cc(OCc2cc(=O)n3cc(C)sc3n2)c1	-3	/	0%	/	/	-1%
C[C@H]1[C@H](NC(=O)c2ccc(C(F)(F)F)cc2)CC[C@@]23CCCN2C(=O)CCC[C@@H]13	-1	/	/	/	/	/
O=C1OC(NC(=O)c2ccccc2)C(n2cc(CO)nn2)=C1Cl (centres undefined)	-18	-4%	9%[57.1 µM]	-1	8	10µM*
CC(=O)Nc1c(O)cc(Br)c2nonc12	/	/	-2%	/	2	-31%
COc1ccc(C(C)=O)cc1COC(=O)c1ccc2c(c1)OCCO2	11	/	-4%	/	34	56µM*
Oc1cc2c(cc1C(c1ccc(Br)cc1)N1CCCC1)OCO2 (centres undefined)	2	-4%	-18%[57.1 µM]	-13	-17	2.5µM*
CCC(Cc1ccccc1)NC(=O)c1csc2c1CCCCC2 (centres undefined)	-1	/	6%	/	/	9%
CCCOC(=O)N1CCN(/[N+]([O-])=N/Oc2ccc([N+](=O)[O-])cc2[N+](=O)[O-])CC1	/	/	-11%	1	-9	11µM*
COC(=O)c1ccc(C2Nc3c(C)cc(C)cc3C3C=CCC32)cc1 (centres undefined)	-3	/	14%	/	/	4µM*
Cc1nn(C(=O)c2ccccc2)c(C)c1Sc1ccc(Cl)cc1	0	/	5%	/	/	19%
Cc1ccc(-n2c(CCC(=O)O)ccc2-c2cccs2)cc1Cl	-1	/	4%	/	/	50µM*
CCCCc1nc2c(c3c1C[C@H](C)OC3)CN(C(=O)Nc1ccc(OC)cc1)CC2	/	/	/	2	/	/
CCOC(=O)N/N=C\c1ccc([N+](=O)[O-])s1	-5	-1%	-5%	1	-99*	17%[57.1 µM]
COc1cc(C(=O)O/N=C2\C=CC(=O)C(C)=C2)cc(OC)c1OC	33	-2%	-3%	-82*	1	2.8µM*
CCN1CCN(C(=O)/C=C/c2ccc(C(C)C)cc2)CC1	1	/	-5%	/	14	-2%
COc1ccccc1CNC(=O)CCC(=O)N1CC2CCCN2c2ccccc21 (centres undefined)	-2	/	-2%[57.1 µM]	/	/	6%[57.1 µM]
NS(=O)(=O)c1ccc(NC(=O)c2nc(S(=O)(=O)Cc3ccccc3F)ncc2Cl)cc1	/	/	4%	/	/	3.5µM*
N/C(=N\OC(=O)c1ccc(Cl)cc1)c1ccccn1	-70*	2%	-2%	-1	-21	3%
COc1ccccc1NC(=S)NC(=O)C(C)(C)C	4	3%	1%	-1	4	13µM*
SMILES	PI4K2A block	GALK inh	TrxR1 substrate	Coupling enz	Giardia kill	TrxR1 inh
O=C1c2ccc3c4c(ccc(c24)C(=O)N1NC(=O)C(F)(F)F)CC3	-3	2%	49%	5	-11	9%
CCCOC(=O)C1=C(C)CS[C@@H]2[C@H](NC(=O)COc3ccccc3)C(=O)N12	/	/	4%	/	/	-13%
COC(=O)CCC(=O)OC1(C)C(=O)C=C2C=C(C3CC3)N(C3CCCCC3)C=C2C1=O (centres undefined)	-18	5%	-17%	-41*	2	-3%
O=C(C[n+]1ccccc1Br)c1ccc2c(c1)CCCC2	/	/	7%	/	/	-29%
CC1CCN(S(=O)(=O)c2ccc3c(ccc(=O)n3CC(=O)NCc3ccccc3)c2)CC1	0	/	7%[57.1 µM]	/	/	21%[57.1 µM]
CC[C@H](C)[C@H](NC(=O)[C@H](Cc1ccc(O)cc1)NC(=O)[C@@H]1CCCN1C(=O)[C@H](CCCCN)NC(=O)[C@@H](N)CCCCN)C(=O)N[C@@H](CC(C)C)C(=O)O	/	/	/	-2	/	/
C[C@H]1Cc2c(-c3ccccc3)nc3c(c2CO1)CN(C(=O)C1CCCCC1)CC3	/	/	/	1	/	/
O=C(NN(c1ccccc1)c1ccccc1)c1ccc([N+](=O)[O-])o1	4	1%	-6%	-6	-89*	-15%
O=C1[C@H]2[C@H]3[C@H](O)[C@H](O)C/C(=N\OC[C@@H](O)COCc4ccco4)[C@@H]3CC[C@H]2C(=O)N1c1ccc(F)cc1F	/	/	/	-2	/	/
COc1ccc(NC(=O)C2CCN(S(=O)(=O)c3ccc4c(c3)CCCC(=O)N4)CC2)cc1OC	-5	/	-2%	/	/	6%
CNC(=O)C[C@H]1CC[C@H]2[C@@H](COc3ccc(NC(=O)Nc4ccccc4)cc3C(=O)N2C)O1	1	/	/	/	/	/
O=C(CCc1nc(-c2ccccc2F)no1)NCCc1cccc(F)c1	0	/	/	/	/	/
O=[N+]([O-])c1ccc(-c2nc(C(Cl)Cl)c3ccccc3n2)cc1	-1	2%	-1%	0	-91*	24%
O=C(CC1CCS(=O)(=O)C1)Nc1ccc[nH]c1=O (centres undefined)	-25	1%	-2%	-52*	5	-9%
CCOc1cc(CNc2ccc(N3CCCCC3)cc2)cc(Br)c1OCC(=O)NC(C)(C)C	0	4%	-19%	1	8	-31%
Cc1ccc(S(=O)(=O)/N=C2/NC(=O)/C(=C\c3cc(Br)cc(Br)c3O)S2)cc1	-8	?	-12%	/	19	-24%
COc1ccc(C(=O)CC(Nc2ccc([N+](=O)[O-])cc2)c2ccc(OC)cc2)cc1 (centres undefined)	0	0%	2%	-3	-10	21%
CNc1ccc(C=C2c3ccccc3-c3ccccc32)cc1	/	/	-5%	/	/	-5%
CCOC(=O)C1=C(C)NC(C)=C(C(=O)OCC)C1c1ccncc1	-76*	/	/	/	/	/
O=C(NC(N1CCOCC1)C(Cl)(Cl)Cl)c1ccc(F)cc1 (centres undefined)	7	4%	13%[57.1 µM]	-1	15	-38%
O=C(O)CNC(=O)c1ccc(OC(F)F)cc1	-3	-1%	9%	0	4	12%
Oc1ccc(C=Nc2cccc3ncccc23)c(O)c1	2	3%	-6%[57.1 µM]	-37*	-2	1%[57.1 µM]
CCOc1ccccc1C=C1CCc2ccccc2C1=O	-12	/	/	/	/	/
CC(=O)NN1C(=O)c2ccc3c4c(ccc(c24)C1=O)C(=O)N(NC(C)=O)C3=O	-7	0%	-16%	-32*	1	44%[2.29 µM]
COC(=O)C/C=C\[C@@H](C)[C@@H](/C=N\O[C@@H](C)c1cc(-c2c(C)cc(C)cc2C)no1)OC	/	/	/	-3	/	/
CCCC(O)(CCC)C(=O)NN(C(=O)CCl)c1ccccc1	7	1%	8%	4	-20	11µM*

Screening results as filed in PubChem BioAssay.
